Among the data in PubChem BioAssay AID720519 (National Center for Advancing Translational Sciences (NCATS), 2013) are Potency values, retold here.

Inconclusive results are not listed. Entries that show only a call come without a potency. Active and inactive are the calls of the source. The call rests on the fitted dose curve; in most records, active means well fitted activation curve with a large enough effect; inconclusive means small, poorly fitted or top-dose-only effect; inactive means flat fitted curve, though single readings scatter.
Potency means the concentration at half of the fitted maximal effect.

The test is described as follows: qHTS for Inhibitors of Cell Surface uPA Generation: Confirmatory Assay for Cherry-picked Compounds. To be noted: cell surface uPA activity generation, qHTS confirmation; series mostly up to 115 µM. Summed up:
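RAW 264.7 cells at 4000/well, incubated overnight, then treated with compounds. After 24 h at 37 C, viability was read by ATPlite luminescence. An increase in signal indicates blocked uPA-dependent LF entry.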
(In qHTS, concentration-response curves come from the screen itself.)
Consider `COC(=O)c1ccc(N2CCN(c3ccccc3)CC2)c(NC(=O)C2CC2)c1`, for which the Potency entry was “inactive”.

As to `CC1(C)Oc2ccc3ccc(=O)oc3c2[C@@H](O)[C@H]1O`, the Potency result was “inactive”.

As to `COc1cc(C(C)=O)ccc1OCc1cn(CC(=O)c2ccc(O)cc2)nn1`, the Potency result was “inactive”.

Turning to `CC(=O)c1c(C)n(-c2ccccc2Br)c2ccc(O)cc12`, the Potency result is “inactive”.

With `CCOC(=O)C1=C(C)NC(C)=C(C(=O)OCC)C1C(=O)OCC(=O)NCCc1ccccc1`, the Potency was 9.27 µM (active).

Regarding `Cc1ccc2oc(C(=O)N(Cc3ccc(N(C)C)cc3)C3CCS(=O)(=O)C3)c(C)c2c1` (centres undefined), the Potency entry is “inactive”.

`O=C(CSc1nnnn1-c1cccc(F)c1)Nc1nc2ccccc2s1`: the Potency entry was “inactive”.

In the case of `CC(=O)c1cccc(NC(=O)N2C3CCC2CC(O)(c2cccnc2)C3)c1` (centres undefined), the Potency result was “inactive”.

As for `O=C(c1cc(COc2ccc(F)cc2Cl)on1)N1CCCCCC1`, the Potency entry was “inactive”.

In the case of `COc1ccccc1NC(=O)COc1ccc(C(=O)NCc2ccccc2)cc1OC`, the Potency result was “inactive”.

In the case of `COc1ccc([C@@H]2[C@@H]3C(=O)N(C(C)(C)C)C(=O)[C@@H]3[C@]3(C)C(=O)N(c4cccc(Cl)c4)C(=O)N23)cc1`, the Potency result is “inactive”.

Take `N#CCC(=O)N/N=C/c1ccc(OCC(=O)Nc2ccc(F)cc2)cc1`: the Potency result is “inactive”.

For `OCCN(Cc1ccccc1)CC(O)COc1ccc2c(c1)OCO2` (centres undefined), the Potency entry is “inactive”.

Consider `O=C1NCCN1C(=O)N(c1ccccc1)c1ccccc1`, for which the Potency result was “inactive”.

Consider `COc1ccc(CC(=O)NNS(=O)(=O)c2ccccc2[N+](=O)[O-])cc1OC`, for which the Potency result was “inactive”.

In the case of `Cc1ccc(CN2CCN(Cc3cc4ccccc4o3)CC2CCO)cc1` (centres undefined), the Potency entry is “inactive”.

`CCOC(=O)C(CC)n1cnc2c(nnn2-c2ccccc2)c1=O` (centres undefined): the Potency entry was “inactive”.

On to `CC(CCc1ccccc1)NC(=O)c1ccc(NC(=O)c2cccc(Br)c2)cc1` (centres undefined), for which the Potency entry is “inactive”.

Take `COc1ccc(C(=O)NNC(=O)Cc2ccc(Cl)cc2)cc1`: the Potency entry was “inactive”.

As for `CCN(C1CCS(=O)(=O)C1)S(=O)(=O)c1ccc2ccccc2c1` (centres undefined), the Potency result was “inactive”.

For the molecule `CC(C)(C)n1ncc2c(=O)n(Cc3ccc(Cl)cc3)cnc21`, the Potency result is “inactive”.

Regarding `COc1ccccc1NNC(=O)C(O)(c1ccccc1OC)c1ccccc1OC`, the Potency entry is “inactive”.

Consider `Cc1cc(SCc2ccc(Cl)cc2)nc(=O)[nH]1`, for which the Potency result was “inactive”.

For `COc1cc(OC)cc(C(=O)NC(C(=O)Nc2ccc3c(c2)CCC3)C(C)C)c1` (centres undefined), the Potency entry is “inactive”.

For `O=C(OCC(=O)N1CCOCC1)c1c(Cl)ccc(Cl)c1Cl`, the Potency entry is “inactive”.

Turning to `Cc1[nH]c2ccccc2c1C(=O)C(C)OC(=O)c1ccccc1NCCO` (centres undefined), the Potency result was “inactive”.

Consider `Cc1ccc(Nc2nc(Cl)c(C=O)s2)cc1`, for which the Potency result was “inactive”.

`COc1ccccc1CCNC(=O)C(=O)NCC1OCCN1S(=O)(=O)c1ccc(OC)c(OC)c1` (centres undefined): the Potency result was “inactive”.

`COC(=O)c1c(NC(=O)c2c(OC)cccc2OC)sc2c1C(C(=O)OC)CC2` (centres undefined): the Potency was 29.3 µM (active).

For the molecule `C#CCOCCOCCOCCNc1nc(N2CCOCC2)nc(N2CCN(C(=O)[C@H](CCC(=O)O)n3cc([C@@H](N)CCCCN)nn3)CC2)n1`, the Potency result is “inactive”.

As to `O=C(Nn1cnnc1)c1ccc(Cl)cc1`, the Potency result was “inactive”.

For `O=C(CCc1ccccc1)NNC(=O)c1cccc(F)c1`, the Potency entry is “inactive”.

For the molecule `CCCCN(CC(=O)Nc1cccc(S(=O)(=O)N2CCCC2)c1)Cc1nc2ccccc2c(=O)[nH]1`, the Potency entry is “inactive”.

Turning to `CCN(CC)S(=O)(=O)c1ccc(C(=O)Nc2nnc(COC)o2)cc1`, the Potency result is “inactive”.

Take `Cc1ccc(C(O)(COC(=O)C(C)C)COC(=O)C(C)C)c(O)c1`: the Potency result is “inactive”.

Consider `Cc1cccc(N2C(=O)c3cccc(Oc4ccc(Cl)cc4)c3C2=O)c1`, for which the Potency entry is “inactive”.

On to `COc1ccc(NC(=O)/C(N=Nc2cc(S(=O)(=O)Nc3ccc(OC)cc3)ccc2OC)=C(\C)O)cc1`, for which the Potency entry was “inactive”.

With `COc1ccc(OC)c(NC(=O)C2CCCN2C(=O)C2CCC(C)CC2)c1` (centres undefined), the Potency result is “inactive”.

`Cn1nc(C(C)(C)C)c([N+](=O)[O-])c1C(=O)N1CCOCC1`: the Potency entry was “inactive”.
